Structures can show the parent of a compound that is named as a salt.
Each compound was assayed on Drosophila S2 cl14 SmoIP sensor cells (assay: normalized SmoIP GFP fluorescence (untreated unstimulated = 0%, untreated Hh-stimulated = 100%); higher = more Smo activation sensor fluorescence). Details: stimulation: Hh conditioned medium (+Hh); compound concentration: 2 uM; 24 h.
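Further: flow cytometry read-out as median GFP intensity of gated cells, compounds added 30 min before Hh-conditioned or mock medium, mock-treated cells serving as unstimulated baseline.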

Row | SMILES | normalized SmoIP GFP fluorescence [%]
1 | Fc1ccc([C@@H]2CCNC[C@H]2COc2ccc3c(c2)OCO3)cc1 [paroxetine-hcl] | 103
2 | CC(=O)[C@H]1CC[C@H]2[C@@H]3CC=C4C[C@@H](O)CC[C@]4(C)[C@H]3CC[C@]12C [pregnenolone] | 116
3 | Cc1ccc(S(=O)(=O)c2ccc([N+](=O)[O-])o2)cc1 | 144
4 | CNCC[C@@H](Oc1ccccc1C)c1ccccc1 [atomoxetine-hydrochloride] | 104
5 | CN(C)CC[C@H](CSc1ccccc1)Nc1ccc(S(=O)(=O)NC(=O)c2ccc(N3CCN(Cc4ccccc4-c4ccc(Cl)cc4)CC3)cc2)cc1[N+](=O)[O-] | 109
6 | Cc1ccc(C(=O)Nc2ccc(CN3CCN(C)CC3)c(C(F)(F)F)c2)cc1C#Cc1cnc2[nH]ncc2c1 | 104
7 | CN1CCC[C@@H]1CCO[C@](C)(c1ccccc1)c1ccc(Cl)cc1 [Clemastine-Fumarate] | 104
8 | O=C(O)CCCN1CCC(O[C@@H](c2ccc(Cl)cc2)c2ccccn2)CC1 [bepotastine-besilate] | 103
9 | Nc1ccccc1NC(=O)c1ccc(CNC(=O)OCc2cccnc2)cc1 | 203
10 | CC(C)C[C@@H](C(=O)N[C@H](C(=O)OC1CCCC1)c1ccccc1)[C@H](O)C(=O)NO [CHR-2797(Tosedostat)] | 108
11 | Nc1nc(Nc2ccc(S(N)(=O)=O)cc2)nn1C(=O)c1c(F)cccc1F | 205
12 | Cc1cnc(-c2cc(N3CCN(C(=O)CCS(C)(=O)=O)CC3)ncc2Cl)c(C)c1 | 102
13 | c1cc(-c2cnn3cc(-c4ccc(N5CCNCC5)cc4)cnc23)c2cccnc2c1 | 120

From the supplement of paper PMC5662767
